Compound activity (PubChem)
An excerpt weighted towards active compounds, which were near 1.4% of everything screened.
p53 reactivator = re-activators of mutant p53; H1299 p53-A138V BP100-luciferase reporter, luminescence, 24 h; Potency, µM (doses to about 92.2 µM), inactives show top-dose activity change, positive = activation, actives largely listed as activators; 0.063% of 320,000 active; also: potency is read from the fitted curve at half-maximal effect; % of control where 0% means no effect; nearly all actives have a fitted effect of over 45% in size
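H1299 (p53-null), stable ts p53-A138V + BP100-Luc; 1000 cells/well, Opti-MEM/10% FBS; cpd 4 pt, 1:5; 24 h, 37 deg C, 5% CO2; detection reagent 10 min RT; luminescence.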
S-ASM inh = inhibitors of human secretory acid sphingomyelinase; P17405; AID 504937; Potency, µM (titrated, usually from 57.5 µM), for inactives: at the highest dose activity change, negative = inhibition, actives largely listed as inhibitors; 0.006% of 340,000 active; placental ASM, HMU-PC fluorogenic substrate, 60 min; also: potency is read from the fitted curve at half-maximal effect
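HMU-PC0 cleavage (9 uM final) by human placental ASM, 60 min at 37 °C following 10 min compound exposure at RT; stopped at pH 10, fluorescence Ex 386/Em 447 nm.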
CCT modulator = cytosolic chaperonin activity modulation; purified chaperonin ATPase assay, HTRF ADP detection, 30 min; 0.3% of 360,000 active; activity change, % (test concentration not listed), hits read low; in the data active = activity change below about -30%; also: % is scaled to controls: 0 for no effect and ±100 for the full control effect
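TRiC (40 or 20 nM final, by batch activity) in 30 mM Tris pH 7.4, 100 mM KCl, 5 mM MgCl2, 1 mM DTT was treated with compound at 76 uM single dose, then 10 uM ATP, 30 min at 37 °C. ADP was read by HTRF Transcreener.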
PINK1 expr mod = modulators of PINK1 expression | PINK1 immunofluorescence, high-content cytometry, 24 h | Potency, µM (series often up to 76.6 µM), without a hit: at the highest dose activation (PINK1 increase), actives largely listed as activators | 0.2% of 410,000 active; active = well fitted activation curve with a large enough effect; inconclusive = small, poorly fitted or top-dose-only effect; cell line not stated here; also: potency is read from the fitted curve at half-maximal effect; % of control where 0% means no effect; nearly all actives have a fitted effect of over 65% in size
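Cells are seeded, rested 12 hours, then given compound at five concentrations or DMSO for 24 hours. After fixation, blocking and antibody staining, PINK1 amount and mitochondrial localization are scored; CCCP serves as control.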
ALOX12 inh = inhibitors of human 12S-lipoxygenase ALOX12; P18054; purified 12hLO, xylenol orange hydroperoxide absorbance; Potency, µM (titrated, usually from 108 µM), for the others: at the highest dose activity change, negative = inhibition, actives largely listed as inhibitors; 1.1% of 580,000 active; also: potency is read from the fitted curve at half-maximal effect; % is scaled to controls: 0 for no effect and ±100 for the full control effect
Target sequence (P18054 whole entry, looked up): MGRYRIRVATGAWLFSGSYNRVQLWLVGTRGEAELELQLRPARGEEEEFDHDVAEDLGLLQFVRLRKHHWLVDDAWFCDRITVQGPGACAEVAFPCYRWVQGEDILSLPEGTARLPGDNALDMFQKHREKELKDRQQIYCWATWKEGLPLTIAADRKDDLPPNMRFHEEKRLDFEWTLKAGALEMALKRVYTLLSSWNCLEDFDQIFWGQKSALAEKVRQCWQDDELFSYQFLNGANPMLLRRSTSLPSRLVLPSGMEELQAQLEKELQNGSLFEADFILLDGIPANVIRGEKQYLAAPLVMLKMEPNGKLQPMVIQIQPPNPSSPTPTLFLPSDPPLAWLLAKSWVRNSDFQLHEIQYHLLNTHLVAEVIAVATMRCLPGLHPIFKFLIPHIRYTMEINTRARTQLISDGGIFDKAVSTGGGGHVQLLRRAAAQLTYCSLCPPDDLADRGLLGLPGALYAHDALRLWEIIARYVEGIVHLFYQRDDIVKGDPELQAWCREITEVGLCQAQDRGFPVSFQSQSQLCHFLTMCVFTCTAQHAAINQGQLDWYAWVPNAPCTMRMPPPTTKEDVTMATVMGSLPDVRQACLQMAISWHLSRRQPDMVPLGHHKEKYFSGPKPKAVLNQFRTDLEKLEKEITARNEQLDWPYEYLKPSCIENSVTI
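Hydroperoxide product was detected by ferrous iron/xylenol orange as the 573 to 405 nm absorbance ratio. Arachidonic acid at 40 uM (final) was turned over for 30 min at room temperature by 150 nM human 12hLO, pH 7.0 Hepes buffer, after 15 min compound preincubation.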
MmCpn inh = M. maripaludis TRiC chaperonin inhibition; purified Mm-Cpn ATPase, ADP Transcreener TR-FRET; Potency, µM (highest dose often 76.9 µM), for the others: at the highest dose activity, negative = inhibition, actives largely listed as inhibitors; 0.031% of 330,000 active; AID 504842; also: potency is read from the fitted curve at half-maximal effect; % is scaled to controls: 0 for no effect and ±100 for the full control effect; nearly all actives have a fitted effect of over 80% in size
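ATPase turnover read by TR-FRET ADP competition (Eu cryptate antibody/ADP-d2, 665/590 nm): 10uM ATP final, 25nM Mm-CPN final, 30 min 37degC after 10-min compound preincubation, pH 7.4 Tris/KCl/MgCl2/DTT buffer.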
Numbers without * were called inactive; i = inactive; u = inconclusive; x = no result shown; [ ] = another dose, or the depositor's remark. Unless noted, calls follow the shape of the dose curve; as a rule, active = well fitted curve in the direction sought with a large enough effect; inconclusive = small, poorly fitted or top-dose-only effect, or another doubt; inactive = no such curve, though single readings can be large; an effect the other way counts as inactive or inconclusive.

SMILES | p53 reactivator | S-ASM inh | CCT modulator | PINK1 expr mod | ALOX12 inh | MmCpn inh
CCOc1ccc(C2C(C#N)=C(N)Oc3cc(O)ccc32)cc1OCC (configuration not stated) | x | 3% | -2 | 1% | -25% | -1%
Clc1ccc(-c2cccc3nccn23)c(Cl)c1 | x | x | -77* | 1% | u | x
Cc1ccc(NC(=O)CS(=O)CC(=O)N(CC(=O)NC2CCCC2)c2cc(C)ccc2C)cc1 (configuration not stated) | -2% | 0% | -93* | -2%[38.3 µM] | -27% | 1%
COc1ccccc1Nc1cc2cc(Br)ccc2c(=O)[nH]1 | x | 20% | -1 | 16% | 8.9µM* | x
CCOC(=O)CSC1=NC(=O)/C(=C\c2ccc(Cl)cc2)S1 | u | 6% | 0 | 4% | 45µM* | 0%
CC1CN(c2ncc(/C=N/NC(=O)c3ccccc3O)s2)CC(C)O1 (configuration not stated) | 1% | 12% | -1 | 0% | 19% | -7%
Cc1ccc(C)c(OCC(O)Cn2nc(C)c3ccccc3c2=O)c1 (configuration not stated) | x | x | x | x | 21% | x
COC[C@H]1CCCN1C(=O)C[C@@H]1O[C@H](CNS(=O)(=O)c2ccccc2)[C@@H](O)[C@H]1O | x | x | x | x | 40µM* | x
CC(C)CCNC(=O)c1cc2ccccc2oc1=O | x | x | x | x | 1% | x
COc1ccc2[nH]c(C)c(C(=O)CN3CCC(Cc4ccccc4)CC3)c2c1 | x | x | x | x | 25µM* | x
CCOC1(/N=C(\C)NS(=O)(=O)c2ccc(Cl)cc2)C(C)=CC(=O)C=C1C | 0% | 8% | -71* | -1% | 51% | 1%
O=C(NC(=S)Nc1ccc(N2CCCCC2)c(Cl)c1)c1ccc2c(c1)OCCO2 | 1% | -3% | 0 | 5% | 22µM* | 1%
CCOC(=O)COc1cc(O)cc2oc(-c3ccccc3)cc(=O)c12 | x | x | x | x | 5% | x
Cc1ccc(C(=O)N2CCC3(CC2)NC(=O)N(c2ccccc2Cl)N3)c(C)c1 | x | x | x | x | 2.2µM* | x
CCOC(=O)Nc1ccc(C)cc1NC(=O)OCC | -1% | 2% | 0 | -1% | -1% | 0%
Cc1ccccc1C(=O)OCC1CCC[N+]2(C)CCCCC12 (configuration not stated) | x | x | x | x | 28µM* | x
O=C(Cn1nc(-c2cccs2)c2ccccc2c1=O)Nc1ccccc1 | x | x | x | x | -1% | x
O=C(Cc1c[nH]c2ccccc12)NC1(c2ccccc2)CCC1 | x | x | x | x | 8% | x
COc1ccc(N/N=C(\C#N)C(N)=O)cc1 | 24% | -9% | 2 | 0% | -13% | 0%
O=C1C(c2ccccc2)CC2(CCN(Cc3cccc(O)c3)CC2)CN1C1CC1 (configuration not stated) | x | x | x | x | 53% | x
CCCCNC(=O)C1(c2ccc(NC(=O)C(C)C)cc2)CCCCC1 | x | x | x | x | -9% | x
COc1ccc(S(=O)(=O)N2CCN(c3ccccc3F)CC2)cc1-c1nc(C(C)C)no1 | x | x | x | x | 7% | x
COc1cccc(C(=O)Nc2ccc3oc(-c4cccc(OC)c4)nc3c2)c1 | x | x | x | x | 2% | x
CNc1nc(-c2ccoc2)nc2ccccc12 | x | x | x | 0% | 35µM* | x
C[n+]1c(NCc2cc(Br)cc(Br)c2[O-])[nH]c2ccccc21 | x | x | x | x | -11% | x
SMILES | p53 reactivator | S-ASM inh | CCT modulator | PINK1 expr mod | ALOX12 inh | MmCpn inh
CCN(CC)CC(=O)NC(=O)NCCc1cccs1 | x | x | x | x | -1% | x
COc1cc(C(=O)Nc2ccccc2N2CCOCC2)ccc1OCC(=O)N1CCOCC1 | 4% | 1% | 1 | 1% | -2% | 1%
CCCn1c(N)c(N(CCOC)C(=O)c2ccc(OC(F)(F)F)cc2)c(=O)[nH]c1=O | x | x | x | x | 4% | x
CN(CC(=O)NC1(C#N)CCCCC1)Cc1ccc(C(F)(F)F)cc1 | x | x | x | x | 28µM* | x
Cc1ccc(NC(=O)C2=C(c3ccccc3)NC(=S)NC2c2ccc(Br)cc2)cc1 (configuration not stated) | x | x | x | x | 32µM* | x
O=C(c1ccc(Cl)cc1)C(CN1CCCCCC1)c1ccccc1 (configuration not stated) | x | x | x | x | -14% | x
COC(=O)c1ccc2c(c1)C(C)(C)C(/C=C/c1ccc(O)cc1)=[N+]2C | -23% | -2% | 0 | -5%[38.3 µM] | 5.6µM* | -9%
O=C(Nc1ccc(Cl)cc1)N1Cc2[nH]cnc2C[C@H]1c1nc(-c2ccccc2)no1 | x | x | x | x | 27%[176 µM] | x
CCCCN(C)C1=CC2=CC(=C(C#N)C#N)CCC2CC1 (configuration not stated) | 3% | -11% | -3 | 13µM* | 12% | 0%
CCc1cc(=O)oc2c(CN3CCN(C)CC3)c(O)ccc12 | -7% | i | -2 | 0% | -21% | -11%
COC(=O)c1ccc2c(c1)C(C)(C)C(/C=C/c1ccc(OC)c(OC)c1OC)=[N+]2C | -12% | 35% | -2 | -2% | 2.5µM* | -22%
COc1ccc(CNc2ncc(-c3ccccc3)n2C)c(OC)c1OC | x | 3% | -1 | 2% | 2µM* | 0%
COc1cc(Br)c(C=O)cc1OC | x | x | x | x | 27% | x
